Results reported in PubChem BioAssay (EPA / NIEHS).
Several values for one entry are separate records, joined by “and”; a condition that tells them apart may be missing. Equal values may be shown once. Results filed as inconclusive are left out. The source holds several records for some structures; these can differ, active in one and inactive in another. Activity calls are given as the source filed them. The calls were made as follows: active = hit-call score of the fitted dose curve at least 0.9, where 1 is the maximum; inconclusive = response in the unintended direction; inactive = score below 0.9.

Columns and labels:
[1] = target: rat Thyrotropin Releasing Hormone Receptor (TRH), Trhr (gene 25570) (UniProt Q01717); assay: NVS_GPCR_rTRH: NovaScreen (NVS) G Protein-Coupled Receptor Assay for rat Thyrotropin Releasing Hormone Receptor (TRH) (AID 2283329);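 also: hit means lower bound tracer signal versus DMSO baseline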
Procedure, shortened: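 Rat forebrain membrane prep, radioligand displacement, filter scintillation readout at 4 h. Single conc 25 uM, duplicate; actives retested as concentration series. DMSO = negative control/baseline.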

[2] = target: human Peripheral-type Benzodiazepine Receptor (PBR), TSPO (gene 706) (UniProt P30536); assay: NVS_MP_hPBR: NovaScreen (NVS) Membrane Protein Assay for human Peripheral-type Benzodiazepine Receptor (PBR) (AID 2283331);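 also: hits reduce radioligand binding relative to DMSO baseline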
Procedure, shortened: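 Cell-free binding to human colonic membrane preparations measured by filter-based scintillation counting after 1 h. Compounds first run at 25 uM in duplicate, then concentration series for actives; signal loss against DMSO baseline.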

[3] = target: Sodium channel protein type 1 subunit alpha (Rattus norvegicus) (UniProt P04774); assay: NVS_IC_rNaCh_site2: NovaScreen (NVS) Ion Channel Assay for rat Sodium Channel, Site 2 (NaCh) (AID 2283322);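 also: hit means loss of radioligand binding signal relative to DMSO so AC50 marks displacement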
Procedure, shortened: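 Initial duplicate single-point testing at 25 uM, followed by concentration-response runs for actives. Binding of radioligand to rat forebrain membranes quantified after 1 h via filter-based radiodetection.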

[4] = target: rat Glutamate, NMDA Agonist Site (GluNMDA), Grin1 (gene 24408) (UniProt P35439); assay: NVS_LGIC_rGluNMDA_Agonist: NovaScreen (NVS) Ligand-Gated Ion Channel Assay for rat Glutamate, NMDA Agonist Site (GluNMDA) (AID 2283327)
Procedure, shortened: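 Radioligand displacement at the agonist site on rat forebrain membrane preparations, read by filter scintillation after 1 h. Chemicals were first run at 25 uM in duplicate; those passing threshold were titrated to a 50 uM maximum.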

[5] = target: rat Gamma-Aminobutyric Acid Type A Receptor, Non-Selective (GABAR-NonSelective), Gabra1 (gene 29705) (UniProt P62813); assay: NVS_LGIC_rGABAR_NonSelective: NovaScreen (NVS) Ligand-Gated Ion Channel Assay for rat Gamma-Aminobutyric Acid Type A Receptor, Non-Selective (GABAR-NonSelective) (AID 2283326)
Procedure, shortened: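 Compounds were first screened in duplicate at 25 uM, with actives run as singleton concentration series (max 50 uM). Binding of a radioligand to rat whole-brain GABA-A preparation was measured by filtration and scintillation counting after 1 h, DMSO baseline.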

[6] = target: rat Glutamate, AMPA Site (AMPA), Gria1 (gene 50592) (UniProt P19490); assay: NVS_LGIC_rAMPA: NovaScreen (NVS) Ligand-Gated Ion Channel Assay for rat Glutamate, AMPA Site (AMPA) (AID 2283324)
Description: NVS_LGIC_rAMPA is a biochemical, single-readout assay that uses extracted gene-proteins from Rat forebrain membranes in a tissue-based cell-free assay. Measurements were taken 1 hour after chemical dosing in a 48-well plate.NVS_LGIC_rAMPA is one of one assay component(s) measured or calculated from the NVS_LGIC_rAMPA assay. It is designed to make measurements of radioligand binding, a form of binding reporter, as detected with scintillation counting signals by Filter-based radiodetection technology.Data from the assay component NVS_LGIC_rAMPA was analyzed into 1 assay endpoint. This assay endpoint, NVS_LGIC_rAMPA, was analyzed in the positive analysis fitting direction relative to DMSO as the negative control and baseline of activity. Using a type of binding reporter, loss-of-signal activity can be used to understand changes in the binding as they relate to the gene Gria1. Furthermore, this assay endpoint can be referred to as a primary readout, because the performed assay has only produced 1 assay endpoint. To generalize the intended target to other relatable targets, this assay endpoint is annotated to the ion channel intended target family, where the subfamily is ligand-gated ion channel.
Binding assays used specific radioligands (tritiated, iodinated) with non-radioactive competitive displacement ligands in agonist or antagonist protocols (as indicated) and various reference compounds and inhibitors to titrate specific binding to receptors and transporters. Most enzyme assays (CYPs, kinases, phosphatases, proteases, HDACs) used recombinant protein and specific substrates (fluorescence mostly, some colorimetric and radioactive) and inhibitors, followed by a biochemical separation of substrate and product. All assays for the biochemical HTS were initially run in duplicate at a single concentration (10 uM for CYP450 assays and 25 uM for all others). Assay-chemical combinations meeting a pre-defined threshold (e.g., 30% inhibition and other criteria defined below) were then run in singleton concentration-response format with maximum concentration of 20 uM for CYPs and 50 uM for all others. Each assay was run with positive and negative controls, and concurrent controls on every plate. The follow-up (secondary) screen tested active chemical-pairs in concentration series, as well as a few additional assays not tested in the primary screen, some selected negative inactives, and several cases re-run in the concentration series for confirmatory purposes.

[7] = target: bovine Gamma-Aminobutyric Acid Type A Receptor BDZ, alpha 5 site (GABARa5), GABRA5 (gene 523515) (UniProt Q08E50); assay: NVS_LGIC_bGABARa5: NovaScreen (NVS) Ligand-Gated Ion Channel Assay for bovine Gamma-Aminobutyric Acid Type A Receptor BDZ, alpha 5 site (GABARa5) (AID 2283323)
Procedure, shortened: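 Tested first in duplicate at a single 25 uM, with hits re-run in concentration series to a 50 uM maximum. Bovine hippocampal membranes; specific radioligand displacement measured by filter scintillation counting 1 hr post-dose.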

[8] = target: human Androgen Receptor (AR), AR (gene 367) (UniProt P10275); assay: NVS_NR_hAR: NovaScreen (NVS) Nuclear Receptor Binding Assay for human Androgen Receptor (AR) (AID 2283332)
Procedure, shortened: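 Radioligand competitive binding, scintillation read-out, in cell-free extract from LnCAP, measured 20 h after dosing. Screened first in duplicate at 25 uM, then concentration series for actives; activity fitted against DMSO.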

[9] = target: Voltage-gated inwardly rectifying potassium channel KCNH2 (Homo sapiens) (UniProt Q12809); assay: NVS_IC_hKhERGCh: NovaScreen (NVS) Ion Channel Assay for human Potassium Channel ERG (KhERGCh) (AID 2283333)
Procedure, shortened: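 Membranes from CHO cells expressing human ERG; displacement of radioligand measured by filtration and scintillation after 0.75 h. Single-concentration duplicate screen at 25 uM, then concentration-response for actives; DMSO baseline.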

[10] = target: human Serotonin, 5-Hydroxytryptamine Receptor 3 (5HT3), HTR3A (gene 3359) (UniProt P46098); assay: NVS_LGIC_h5HT3: NovaScreen (NVS) Ligand-Gated Ion Channel Assay for human Serotonin, 5-Hydroxytryptamine Receptor 3 (5HT3) (AID 2283325)
Procedure, shortened: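 Initially tested at 25 uM in duplicate, then up to 50 uM in concentration-response for actives, compounds competed with a radioligand for HEK293-derived human 5-HT3 receptor. Bound counts were measured by filtration and scintillation at 1 h; loss of signal versus DMSO.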

Sequence of rat Gamma-Aminobutyric Acid Type A Receptor, Non-Selective (GABAR-NonSelective), Gabra1 (gene 29705) (P62813 whole entry, looked up): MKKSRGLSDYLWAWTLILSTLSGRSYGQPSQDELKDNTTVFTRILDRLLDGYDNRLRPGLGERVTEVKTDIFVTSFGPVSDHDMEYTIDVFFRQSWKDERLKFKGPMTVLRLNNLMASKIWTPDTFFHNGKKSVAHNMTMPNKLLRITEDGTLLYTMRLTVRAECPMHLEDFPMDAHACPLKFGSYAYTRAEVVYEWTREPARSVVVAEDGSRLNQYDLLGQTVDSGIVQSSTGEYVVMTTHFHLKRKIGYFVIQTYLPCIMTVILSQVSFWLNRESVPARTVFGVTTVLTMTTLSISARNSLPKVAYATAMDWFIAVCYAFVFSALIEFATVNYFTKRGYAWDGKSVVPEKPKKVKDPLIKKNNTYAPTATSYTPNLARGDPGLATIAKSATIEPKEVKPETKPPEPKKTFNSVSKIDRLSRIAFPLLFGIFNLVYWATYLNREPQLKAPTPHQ
Sequence of human Androgen Receptor (AR), AR (gene 367) (P10275 whole entry, looked up): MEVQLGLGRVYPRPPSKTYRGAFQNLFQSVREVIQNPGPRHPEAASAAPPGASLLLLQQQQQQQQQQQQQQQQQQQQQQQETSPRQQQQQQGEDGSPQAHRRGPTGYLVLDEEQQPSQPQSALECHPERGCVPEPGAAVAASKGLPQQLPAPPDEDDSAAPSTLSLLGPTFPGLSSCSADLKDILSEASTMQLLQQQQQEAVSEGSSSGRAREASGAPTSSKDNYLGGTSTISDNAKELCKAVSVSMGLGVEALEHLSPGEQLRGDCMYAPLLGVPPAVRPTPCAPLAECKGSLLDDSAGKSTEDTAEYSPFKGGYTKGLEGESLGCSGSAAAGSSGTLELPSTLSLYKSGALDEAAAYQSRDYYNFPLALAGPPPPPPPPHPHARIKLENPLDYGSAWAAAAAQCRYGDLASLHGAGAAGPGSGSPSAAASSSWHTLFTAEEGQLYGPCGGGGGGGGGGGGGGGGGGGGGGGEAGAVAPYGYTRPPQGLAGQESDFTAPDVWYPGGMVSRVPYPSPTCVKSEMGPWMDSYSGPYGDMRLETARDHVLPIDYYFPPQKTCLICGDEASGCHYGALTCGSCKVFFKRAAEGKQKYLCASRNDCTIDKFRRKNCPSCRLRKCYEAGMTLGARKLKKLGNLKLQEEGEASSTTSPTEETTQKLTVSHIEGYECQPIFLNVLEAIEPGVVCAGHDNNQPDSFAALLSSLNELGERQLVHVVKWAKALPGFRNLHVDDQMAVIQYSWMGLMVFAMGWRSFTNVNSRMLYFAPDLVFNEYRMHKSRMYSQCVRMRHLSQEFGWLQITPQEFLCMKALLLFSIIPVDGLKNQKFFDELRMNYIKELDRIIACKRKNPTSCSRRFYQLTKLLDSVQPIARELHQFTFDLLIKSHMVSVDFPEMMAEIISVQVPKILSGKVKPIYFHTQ
Sequence of human Peripheral-type Benzodiazepine Receptor (PBR), TSPO (gene 706) (P30536 whole entry, looked up): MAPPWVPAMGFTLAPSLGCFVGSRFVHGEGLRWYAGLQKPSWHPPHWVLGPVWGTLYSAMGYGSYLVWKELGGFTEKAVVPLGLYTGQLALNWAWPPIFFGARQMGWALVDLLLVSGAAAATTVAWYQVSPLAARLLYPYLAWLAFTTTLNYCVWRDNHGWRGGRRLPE
Sequence of rat Thyrotropin Releasing Hormone Receptor (TRH), Trhr (gene 25570) (Q01717 whole entry, looked up): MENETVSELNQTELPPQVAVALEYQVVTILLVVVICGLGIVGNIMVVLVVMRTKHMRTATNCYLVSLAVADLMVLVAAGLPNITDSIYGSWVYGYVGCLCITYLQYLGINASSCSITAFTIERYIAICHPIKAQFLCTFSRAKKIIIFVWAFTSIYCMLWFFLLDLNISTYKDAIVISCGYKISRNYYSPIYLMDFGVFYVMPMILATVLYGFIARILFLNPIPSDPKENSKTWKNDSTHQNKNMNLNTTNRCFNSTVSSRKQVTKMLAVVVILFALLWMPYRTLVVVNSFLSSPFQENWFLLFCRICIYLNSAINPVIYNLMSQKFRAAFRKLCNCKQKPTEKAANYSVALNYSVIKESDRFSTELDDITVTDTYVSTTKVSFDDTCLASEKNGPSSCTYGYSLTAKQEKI
Sequence of rat Glutamate, AMPA Site (AMPA), Gria1 (gene 50592) (P19490 whole entry, looked up): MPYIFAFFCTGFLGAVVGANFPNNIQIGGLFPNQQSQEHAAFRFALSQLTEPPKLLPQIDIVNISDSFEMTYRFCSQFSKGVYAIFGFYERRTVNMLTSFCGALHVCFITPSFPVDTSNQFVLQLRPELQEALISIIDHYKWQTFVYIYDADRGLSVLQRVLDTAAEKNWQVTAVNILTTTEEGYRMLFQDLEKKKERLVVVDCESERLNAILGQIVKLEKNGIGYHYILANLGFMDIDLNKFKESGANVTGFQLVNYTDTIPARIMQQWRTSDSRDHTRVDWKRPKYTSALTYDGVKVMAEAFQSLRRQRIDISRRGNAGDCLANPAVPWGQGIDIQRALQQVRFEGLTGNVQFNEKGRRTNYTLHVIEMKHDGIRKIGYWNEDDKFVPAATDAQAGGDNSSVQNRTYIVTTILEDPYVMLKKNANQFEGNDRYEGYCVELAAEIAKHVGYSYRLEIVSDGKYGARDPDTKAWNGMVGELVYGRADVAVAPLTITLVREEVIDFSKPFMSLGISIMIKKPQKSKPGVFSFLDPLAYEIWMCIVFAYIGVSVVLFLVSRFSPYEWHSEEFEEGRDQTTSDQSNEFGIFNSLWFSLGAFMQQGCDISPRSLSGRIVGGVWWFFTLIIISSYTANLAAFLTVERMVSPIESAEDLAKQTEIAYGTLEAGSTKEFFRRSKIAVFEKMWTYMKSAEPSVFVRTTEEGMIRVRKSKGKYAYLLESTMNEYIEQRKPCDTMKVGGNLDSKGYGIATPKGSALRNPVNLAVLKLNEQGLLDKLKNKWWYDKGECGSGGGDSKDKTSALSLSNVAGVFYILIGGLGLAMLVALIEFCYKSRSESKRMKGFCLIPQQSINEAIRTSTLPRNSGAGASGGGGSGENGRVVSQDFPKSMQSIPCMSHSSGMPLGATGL
Sequence of Voltage-gated inwardly rectifying potassium channel KCNH2 (Homo sapiens) (Q12809 whole entry, looked up): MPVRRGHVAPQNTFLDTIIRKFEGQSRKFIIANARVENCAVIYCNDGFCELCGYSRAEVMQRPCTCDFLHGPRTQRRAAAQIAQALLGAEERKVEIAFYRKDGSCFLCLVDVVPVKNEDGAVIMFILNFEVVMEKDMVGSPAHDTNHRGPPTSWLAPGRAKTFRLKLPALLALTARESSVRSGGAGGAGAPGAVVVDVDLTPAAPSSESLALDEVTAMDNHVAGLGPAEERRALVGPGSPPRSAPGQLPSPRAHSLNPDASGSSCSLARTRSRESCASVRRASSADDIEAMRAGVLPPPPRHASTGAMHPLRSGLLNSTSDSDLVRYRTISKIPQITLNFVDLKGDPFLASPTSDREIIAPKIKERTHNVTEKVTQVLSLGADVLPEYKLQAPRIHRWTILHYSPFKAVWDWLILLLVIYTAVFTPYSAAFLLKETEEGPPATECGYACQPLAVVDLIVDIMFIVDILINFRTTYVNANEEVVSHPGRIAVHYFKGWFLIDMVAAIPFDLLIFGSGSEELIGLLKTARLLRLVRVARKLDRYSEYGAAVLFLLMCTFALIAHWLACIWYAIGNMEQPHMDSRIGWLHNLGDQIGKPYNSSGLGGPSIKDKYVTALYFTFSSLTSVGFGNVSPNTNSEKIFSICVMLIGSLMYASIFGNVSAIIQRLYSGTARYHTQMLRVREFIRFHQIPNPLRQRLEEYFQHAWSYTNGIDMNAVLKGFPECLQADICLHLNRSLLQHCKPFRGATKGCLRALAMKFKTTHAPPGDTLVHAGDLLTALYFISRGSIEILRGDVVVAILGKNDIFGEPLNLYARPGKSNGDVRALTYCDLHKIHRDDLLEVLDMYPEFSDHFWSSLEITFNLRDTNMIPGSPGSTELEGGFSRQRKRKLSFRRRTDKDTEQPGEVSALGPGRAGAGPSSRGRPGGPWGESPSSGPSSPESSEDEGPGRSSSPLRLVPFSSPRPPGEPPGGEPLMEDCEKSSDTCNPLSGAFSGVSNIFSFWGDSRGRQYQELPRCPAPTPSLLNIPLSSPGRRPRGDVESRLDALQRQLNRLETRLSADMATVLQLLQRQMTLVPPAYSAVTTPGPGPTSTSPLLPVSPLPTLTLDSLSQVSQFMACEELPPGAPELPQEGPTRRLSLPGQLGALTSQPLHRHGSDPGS
Sequence of human Serotonin, 5-Hydroxytryptamine Receptor 3 (5HT3), HTR3A (gene 3359) (P46098 whole entry, looked up): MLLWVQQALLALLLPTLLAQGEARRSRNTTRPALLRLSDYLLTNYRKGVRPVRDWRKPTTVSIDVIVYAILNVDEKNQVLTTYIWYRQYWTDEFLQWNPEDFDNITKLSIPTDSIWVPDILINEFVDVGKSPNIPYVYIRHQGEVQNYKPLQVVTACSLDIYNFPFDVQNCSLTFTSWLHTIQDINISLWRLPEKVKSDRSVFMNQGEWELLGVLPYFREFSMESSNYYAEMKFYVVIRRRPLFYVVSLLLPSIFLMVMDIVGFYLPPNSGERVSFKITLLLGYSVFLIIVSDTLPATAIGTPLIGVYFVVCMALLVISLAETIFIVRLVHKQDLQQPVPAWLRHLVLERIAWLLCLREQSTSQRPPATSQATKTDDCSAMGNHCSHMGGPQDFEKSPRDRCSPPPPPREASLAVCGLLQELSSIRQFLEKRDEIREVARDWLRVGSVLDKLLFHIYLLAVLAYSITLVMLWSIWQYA
Sequence of bovine Gamma-Aminobutyric Acid Type A Receptor BDZ, alpha 5 site (GABARa5), GABRA5 (gene 523515) (Q08E50 whole entry, looked up): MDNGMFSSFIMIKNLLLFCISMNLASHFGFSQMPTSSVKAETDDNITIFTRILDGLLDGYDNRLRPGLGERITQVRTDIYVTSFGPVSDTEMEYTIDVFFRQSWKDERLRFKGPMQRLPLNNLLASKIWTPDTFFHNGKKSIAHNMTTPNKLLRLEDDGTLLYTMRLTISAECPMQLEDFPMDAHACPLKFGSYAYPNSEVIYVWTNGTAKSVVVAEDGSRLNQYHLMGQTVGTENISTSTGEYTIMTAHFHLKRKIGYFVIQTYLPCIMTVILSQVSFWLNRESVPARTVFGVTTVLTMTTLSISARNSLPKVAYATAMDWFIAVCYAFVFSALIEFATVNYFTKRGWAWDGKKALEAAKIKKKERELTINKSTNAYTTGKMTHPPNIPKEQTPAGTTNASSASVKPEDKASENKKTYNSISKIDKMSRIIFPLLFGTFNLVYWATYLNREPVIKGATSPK

COC(=O)c1ccccc1S(=O)(=O)NC(=O)Nc1nc(OC(F)F)cc(OC(F)F)n1
outcome [1]: inactive

CCCCCCC(C)OC(=O)COc1nc(F)c(Cl)c(N)c1Cl (stereo unspecified)
outcome [2]: inactive

CC(=O)S[C@@H]1CC2=CC(=O)CC[C@]2(C)[C@H]2CC[C@@]3(C)[C@@H](CC[C@@]34CCC(=O)O4)[C@H]12
AC50 [3]: 8.6 µM (active) | outcome [4]: inactive | outcome [1]: inactive | outcome [2]: inactive

CCNc1nc(N)nc(Cl)n1
outcome [2]: inactive

c1ccc(Nc2ccccc2)cc1
outcome [5]: inactive

S=C(S)NCCNC(=S)S.[Mn+2].[S-]C([S-])=NCCN=C([S-])[S-].[Zn+2]
AC50 [6]: 4.81 µM (active) | outcome [6]: inactive | outcome [4]: inactive | AC50 [2]: 9.51 µM (active) and 4.71 µM (active) and 3.45 µM (active)

CC(C)(C)[C@@H](O)[C@@H](Cc1ccc(Cl)cc1)n1cncn1
outcome [4]: inactive

CC(=O)[C@H]1CC[C@H]2[C@@H]3CCC4=CC(=O)CC[C@]4(C)[C@H]3CC[C@]12C
AC50 [2]: 1.75 µM (active) and 1.51 µM (active) and 4.64 µM (active)

Oc1ccc(C(c2ccc(O)cc2)C(Cl)(Cl)Cl)cc1
outcome [7]: inactive | outcome [6]: inactive | outcome [2]: inactive

CCCCOCCOCCOCc1cc2c(cc1CCC)OCO2
AC50 [2]: 26.9 µM (active)

C[C@]12CC[C@@H]3c4ccc(O)cc4C[C@@H](CCCCCCCCCS(=O)CCCC(F)(F)C(F)(F)F)[C@H]3[C@@H]1CC[C@@H]2O (stereo partly specified)
outcome [1]: inactive | outcome [2]: inactive | outcome [8]: inactive

CCOC(=O)NCCOc1ccc(Oc2ccccc2)cc1
outcome [3]: inactive | outcome [2]: inactive

CCCCC(CC)CN1C(=O)C2C3C=CC(C3)C2C1=O (stereo unspecified)
outcome [1]: inactive | outcome [2]: inactive

COC(=O)c1ccccc1C(=O)O
outcome [2]: inactive

O=C(c1ccc(O)cc1O)c1ccc(O)cc1O
outcome [1]: inactive | AC50 [8]: 1.39 µM (active)

CCN(CC)C(=O)c1cccc(C)c1
AC50 [2]: 20.1 µM (active)

COc1nc(C)nc(NC(=O)NS(=O)(=O)c2ccccc2OCCCl)n1
outcome [2]: inactive

C=CCOC(Cn1ccnc1)c1ccc(Cl)cc1Cl (stereo unspecified)
AC50 [3]: 4.57 µM (active) | AC50 [1]: 17 µM (active) | AC50 [2]: 10.6 µM (active) | AC50 [9]: 12.5 µM (active)

CCOC(=O)C(C)Oc1ccc(Oc2cnc3cc(Cl)ccc3n2)cc1 (stereo unspecified)
outcome [5]: inactive

CSC(=O)c1cccc2nnsc12
outcome [8]: inactive

OB(O)O
outcome [3]: inactive

O=C(c1ccccc1)C1CCCCC1
outcome [1]: inactive

Cc1nn(C)c(Oc2ccccc2)c1C=NOCc1ccc(C(=O)OC(C)(C)C)cc1
outcome [9]: inactive

CN(C)C(=O)Nc1ccc(Cl)c(Cl)c1
AC50 [2]: 19.9 µM (active)

COC(=O)CSc1cc(N=c2sc(=O)n3n2CCCC3)c(F)cc1Cl
outcome [5]: inactive | outcome [2]: inactive

CC(C)CCCCCCc1ccc(O)cc1
outcome [2]: inactive

CC(C)(c1ccc(O)cc1)c1ccc(O)cc1
AC50 [3]: 25.4 µM (active) | outcome [3]: inactive | outcome [10]: inactive | AC50 [4]: 19.7 µM (active) and 25.4 µM (active) and 15 µM (active) | outcome [2]: inactive | AC50 [8]: 9.86 µM (active) [middle of 4 runs] | outcome [8]: inactive

CCCCCOC(=O)COc1cc(N2C(=O)C3=C(CCCC3)C2=O)c(F)cc1Cl
outcome [6]: inactive | AC50 [2]: 2.72 µM (active)

CCCCOC(=O)[C@@H](C)Oc1ccc(Oc2ccc(C(F)(F)F)cn2)cc1
outcome [2]: inactive

CC1(C)C(C=C(Cl)Cl)C1C(=O)OCc1cccc(Oc2ccccc2)c1 (stereo unspecified)
outcome [1]: inactive | AC50 [2]: 40.2 µM (active)

CCCN(CCC)C(=O)SCC
outcome [2]: inactive | outcome [8]: inactive

S=C([S-])NCCNC(=S)[S-].[Mn+2]
outcome [6]: inactive | outcome [4]: inactive | outcome [2]: inactive

CCCCC(CC)COC(=O)c1ccccc1C(=O)O (stereo unspecified)
AC50 [2]: 39.2 µM (active)
